Most compounds without a hit are left out; they make up all but 7.9% or so of the library.
HT1080-NT tox: kills 2HG-producing HT-1080-NT fibrosarcoma cells; Potency, µM (titrated, usually from 46.1 µM), for the others: at the top dose activity, negative = less viability, hits mostly cytotoxic; actives 1.6% (n = 360,000); HT-1080-NT fibrosarcoma viability, CellTiter-Glo ATP luminescence, 48 h;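 also: NT is the 2HG producing partner of a matched IDH1 knockdown line; 0% = DMSO-treated cells and -100% = media-only wells without cells; nearly all actives have a fitted effect of over 55% in size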
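Fibrosarcoma NT cells, 750 per well in 5% FBS RPMI, were exposed to compound for 48 hours. Viability: CellTiter-Glo luminescence.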
SW480 rereplic: inducers of DNA re-replication in SW480 colon cancer cells. Potency, µM (top dose mostly 46.1 µM), inactives show top-dose re-replication activation, actives largely listed as activators. AID 624297. actives 1.8% (n = 340,000). SW480 DNA re-replication, Hoechst DNA content imaging, 48 h; also: % of control where 0% means no effect; nearly all actives have a fitted effect of over 55% in size
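Image-based DNA-content assay: after two days of treatment, nuclei were labelled with the DNA dye Hoechst and imaged, and hits were compounds raising the count of nuclei showing high fluorescence intensity.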
KB-V1 MDR tox: KB-V1 MDR subline cytotoxicity. KB-V1 MDR cells viability, CellTiter-Glo, 72 h. Potency, µM (titrated, usually from 46.1 µM), most hits filed as cytotoxic. actives 3.4% (n = 400,000); also: % is scaled to controls: 0 for no effect and ±100 for the full control effect; nearly all actives have a fitted effect of over 60% in size
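KB-V1 cells (P-gp-expressing MDR subline of KB-3-1) in phenol-red-free DMEM with 10% FBS were exposed to library compounds over a concentration series for 72 h at 37 degrees C. Viability read by CellTiter-Glo luminescence; concentration-effect curves fitted after normalization.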
MCF10A rereplic: inducers of DNA re-replication in MCF 10A breast cells. MCF 10A DNA re-replication, Hoechst nuclear intensity, 48 h. Potency, µM (doses to about 46.1 µM), inactives show at the top dose activity, positive = re-replication, hits mostly activators. actives 2.9% (n = 350,000). AID 624296; also: % of control where 0% means no effect; nearly all actives have a fitted effect of over 50% in size
KB-3-1 cytotox: kills parental KB-3-1 adenocarcinoma cells; KB-3-1 viability, CellTiter-Glo ATP luminescence, 72 h; Potency, µM (top dose mostly 46.1 µM), usual class: cytotoxic; actives 1.4% (n = 400,000); also: % is scaled to controls: 0 for no effect and ±100 for the full control effect; nearly all actives have a fitted effect of over 60% in size
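Here the drug-naive KB-3-1 line serves as comparator for MDR sub-line selectivity; cells received compound titrations, 72 h at 37 °C, then CellTiter-Glo readout.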
HT1080 IDH1KD tx: toxicity to HT-1080 IDH1 knockdown cells (counter line); HT-1080 IDH1 knockdown viability, ATP luminescence, 48 h; Potency, µM (top dose mostly 46.1 µM), inactives show top-dose activity, negative = toxicity, actives largely listed as cytotoxic; actives 2% (n = 360,000);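 also: 0% = DMSO wells and -100% = cell-free medium wells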
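After a 2 h attachment period, IDH1KD HT-1080 cells took pin-transferred compound for 48 h at 37 °C; ATP-based luminescence after 10 min room-temperature reagent incubation reported viability.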
* = called active by the depositor. Calls follow the shape of the dose curve; as a rule, active = well fitted curve in the direction sought with a large enough effect; inconclusive = small, poorly fitted or top-dose-only effect, or another doubt; inactive = no such curve, though single readings can be large; an effect the other way counts as inactive or inconclusive. Potency is read from the fitted curve at half-maximal effect.

Screening CCCN(CCC)C(=O)CC(c1ccccc1)c1cc(C)ccc1O (centres undefined) returned HT1080-NT tox inconclusive, SW480 rereplic 9%, KB-V1 MDR tox inconclusive, MCF10A rereplic inconclusive, KB-3-1 cytotox inactive and HT1080 IDH1KD tx inconclusive.
CO/N=C(/CNC(=O)c1ccccc1Cl)c1ccc(Cl)cc1 was read as HT1080-NT tox 0%, SW480 rereplic -73%, KB-V1 MDR tox 23µM*, MCF10A rereplic -2%, KB-3-1 cytotox inactive and HT1080 IDH1KD tx -14%.
`Cc1ccc(/C=N/Nc2cc(C)nc(NCc3ccccc3)n2)cc1` gave HT1080-NT tox inconclusive, SW480 rereplic inconclusive, KB-V1 MDR tox inactive, MCF10A rereplic inconclusive, KB-3-1 cytotox inactive and HT1080 IDH1KD tx inconclusive.
Screening COc1ccc(Cl)cc1Cn1c(C)c(C(=O)NCc2ccc3c(c2)OCCO3)sc1=O returned HT1080-NT tox -5%, KB-V1 MDR tox inconclusive, KB-3-1 cytotox inactive and HT1080 IDH1KD tx -4%.
`COc1ccc(-n2c(SCCC(C)C)nc3sc4c(c3c2=O)CC(C(C)C)OC4)cc1` (centres undefined) gave KB-V1 MDR tox inactive and KB-3-1 cytotox inactive.
For Cc1cccc(Oc2nc3c(C)cccn3c(=O)c2/C=C(\C#N)c2nc3ccccc3s2)c1 the results were KB-V1 MDR tox inactive and KB-3-1 cytotox inactive.
Screening O=C(Cc1c(Cl)cccc1Cl)OCC(=O)N1CCOCC1 returned HT1080-NT tox 0%, SW480 rereplic 0%, MCF10A rereplic -12% and HT1080 IDH1KD tx 0%.
CCOC(=O)C(NC(=O)CCl)(Nc1sc(C)c(CC)c1C#N)C(F)(F)F (centres undefined) was read as HT1080-NT tox inconclusive, SW480 rereplic 16µM*, KB-V1 MDR tox inconclusive, MCF10A rereplic inconclusive, KB-3-1 cytotox inactive and HT1080 IDH1KD tx -24%.
For COc1cc(/C=N\NC(=O)c2ccc(Cn3nc([N+](=O)[O-])c(Cl)c3C)o2)ccc1O the results were HT1080-NT tox -21%, SW480 rereplic 0%, KB-V1 MDR tox inactive, MCF10A rereplic 2%, KB-3-1 cytotox inactive and HT1080 IDH1KD tx -25%.
For CCSc1nnc(NC(=O)c2cccc(OCc3c(C)noc3C)c2)s1 the results were HT1080-NT tox -1%, SW480 rereplic 6%, KB-V1 MDR tox inactive, MCF10A rereplic inconclusive, KB-3-1 cytotox inactive and HT1080 IDH1KD tx -11%.
For CCC[C@H]1NC(=O)[C@H](C)N(C)C(=O)C(C)(C)C(=O)C(C)NC(=O)[C@H](Cc2ccc(OC)cc2)N(C)C(=O)[C@H](C(C)C)N(C)C(=O)CNC(=O)[C@H](CC(C)C)N(C)C(=O)CNC(=O)[C@H]([C@@H](C)CC)OC(=O)[C@H]1C (some centres undefined) the results were HT1080-NT tox 0.82µM*, SW480 rereplic inconclusive, KB-V1 MDR tox inactive, MCF10A rereplic 1.5µM*, KB-3-1 cytotox inactive and HT1080 IDH1KD tx 1µM*.
For CC(=O)n1c2ccccc2c2c1c1ccccc1n2C the results were HT1080-NT tox 23µM*, SW480 rereplic 0%, KB-V1 MDR tox inactive, MCF10A rereplic inconclusive, KB-3-1 cytotox inactive and HT1080 IDH1KD tx inconclusive.
COc1ccccc1CNC(=O)C1CC2Cn3c(nc4cc(Cl)c(Cl)cc43)C2N1C (centres undefined) was read as HT1080-NT tox inconclusive, SW480 rereplic 9%, KB-V1 MDR tox inactive, MCF10A rereplic -1%, KB-3-1 cytotox inactive and HT1080 IDH1KD tx -19%.
For Cc1ccc(NC(=O)CSc2nc3ccc(Nc4nc(N5CCOCC5)nc(N5CCOCC5)n4)cc3s2)cc1 the results were HT1080-NT tox 0%, SW480 rereplic inconclusive, KB-V1 MDR tox inconclusive, MCF10A rereplic 5.8µM*, KB-3-1 cytotox inconclusive and HT1080 IDH1KD tx 2%.
COC(=O)c1cc(=O)n(CCc2ccc(OC)c(OC)c2)c(=Nc2ccc(F)c(Cl)c2)s1 was read as HT1080-NT tox 16µM*, SW480 rereplic 6%, KB-V1 MDR tox 21µM*, MCF10A rereplic 3.3µM*, KB-3-1 cytotox inconclusive and HT1080 IDH1KD tx inconclusive.
Screening O=C(NCC1CC1)c1cc2c(c(-c3cccc(-c4ccccc4F)c3)n1)[C@@H](CCO)N(C(=O)CC1CC1)C2 returned HT1080-NT tox 21µM*, KB-V1 MDR tox inconclusive, KB-3-1 cytotox inactive and HT1080 IDH1KD tx inconclusive.
For COc1ccc(NC(=O)c2cc3n(n2)C(C(F)(F)F)CC(c2ccc4c(c2)OCO4)N3)cc1OC (centres undefined) the results were HT1080-NT tox -12%, SW480 rereplic inconclusive, KB-V1 MDR tox 16µM*, MCF10A rereplic 2%, KB-3-1 cytotox inactive and HT1080 IDH1KD tx inconclusive.
Screening COC(=O)CNC(c1ccccc1)c1cc(Br)ccc1NS(=O)(=O)c1ccccc1 (centres undefined) returned HT1080-NT tox 13%, SW480 rereplic -1%, KB-V1 MDR tox inactive, MCF10A rereplic -7%, KB-3-1 cytotox inactive and HT1080 IDH1KD tx 18%.
CCC(C)Sc1ccc(-c2nc3ccccn3c2NCc2ccccc2)cc1OC (centres undefined) was read as HT1080-NT tox inconclusive, SW480 rereplic -4%, KB-V1 MDR tox inconclusive, MCF10A rereplic 21µM*, KB-3-1 cytotox inconclusive and HT1080 IDH1KD tx inconclusive.
COC(=O)Nc1nc(C)c(C(=O)c2ccccc2)s1 was read as HT1080-NT tox inconclusive, SW480 rereplic 15µM*, KB-V1 MDR tox 7.3µM*, MCF10A rereplic 9.2µM*, KB-3-1 cytotox inconclusive and HT1080 IDH1KD tx inconclusive.
Screening COc1ccc(C(=O)CCN(C)C)c2ccccc12 returned KB-V1 MDR tox inactive and KB-3-1 cytotox inactive.
Screening CCOC(=O)C(=Cc1cc(=O)c(OC)co1)C(=O)OCC returned HT1080-NT tox 12µM*, SW480 rereplic inconclusive, KB-V1 MDR tox inconclusive, MCF10A rereplic 1.6µM*, KB-3-1 cytotox 4.6µM* and HT1080 IDH1KD tx 18µM*.
`CCOC(=O)N1CCC(n2c(SCC(=O)N3CCC(C)CC3)nc3ccccc3c2=O)CC1` gave HT1080-NT tox -5%, SW480 rereplic 12%, KB-V1 MDR tox 21µM*, MCF10A rereplic inconclusive, KB-3-1 cytotox inconclusive and HT1080 IDH1KD tx -18%.
COc1cc2nc(SCc3ccc(Cl)cc3Cl)n(Cc3cccs3)c(=N)c2cc1OC was read as HT1080-NT tox -9%, SW480 rereplic -5%, KB-V1 MDR tox 6.5µM*, MCF10A rereplic inconclusive, KB-3-1 cytotox 23µM* and HT1080 IDH1KD tx -9%.
Cc1cc(-c2cn3ccccc3n2)c(C)n1-c1ccccc1 was read as HT1080-NT tox inconclusive, SW480 rereplic inconclusive, KB-V1 MDR tox inactive, MCF10A rereplic 21µM*, KB-3-1 cytotox inconclusive and HT1080 IDH1KD tx inconclusive.
`Cc1ccc(SCC(=O)Nc2cccc(NC(=O)c3ccco3)c2)cc1` gave HT1080-NT tox 5%, SW480 rereplic -8%, KB-V1 MDR tox 16µM*, MCF10A rereplic inconclusive, KB-3-1 cytotox inactive and HT1080 IDH1KD tx -3%.
`C=CC[C@@H](CC(=O)N(CCO)Cc1ccccc1)C(=O)N[C@H](COC(=O)[C@@H](CC=C)Cc1ccc(F)cc1)Cc1c[nH]c2ccccc12` gave HT1080-NT tox inconclusive, SW480 rereplic 0%, KB-V1 MDR tox inconclusive, MCF10A rereplic inconclusive, KB-3-1 cytotox inconclusive and HT1080 IDH1KD tx inconclusive.
